# Results published in PubChem BioAssay (Tox21).
# Values joined by “and” are separate entries in the source; they are usually repeats but may differ in a detail not shown here. Equal entries are not always repeated. More than one record can exist for a structure, and the calls need not agree. Active and inactive are the calls of the source. Entries that show only a call come without a potency. Unless noted, calls follow the shape of the dose curve; as a rule, active = well fitted curve in the direction sought with a large enough effect in the repeat runs; inconclusive = weak or mixed curves; inactive = no such curve, though single readings can be large; an effect the other way counts as inactive or inconclusive.
# Assays:
# [1] = qHTS assay to identify small molecule antagonists of the thyroid receptor (TR) signaling pathway - cell viability counter screen (AID 743064); also: nearly all actives have a fitted effect of over 50% in size; also: potency is read from the fitted curve at half-maximal effect
# Outline: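 Fluorescence from CellTiter-Fluor, added after 23.5 h exposure at 37 °C, reported viability of GH3.TRE-Luc cells co-treated with compound and 1 nM T3. Measured in the same wells as the luciferase TR readout.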
# [2] = qHTS assay to identify small molecule antagonists of the thyroid receptor (TR) signaling pathway (AID 743065); also: nearly all actives have a fitted effect of over 55% in size; also: potency is read from the fitted curve at half-maximal effect
# Outline: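 GH3.TRE-Luc rat pituitary cells (two TREs driving luciferase) were dosed with compound, then stimulated with 1 nM T3 (final) for 23.5 h at 37 C. ONE-Glo luminescence was the read-out, with CellTiter-Fluor fluorescence as the cytotoxicity counter-screen.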
# [3] = test system: thyroid hormone receptor (rat, GH3 cells); test: qHTS assay to identify small molecule agonists of the thyroid receptor (TR) signaling pathway (AID 743066; calls by dose curve)
# [4] = qHTS assay to identify small molecule antagonists of the estrogen receptor alpha (ER-alpha) signaling pathway - cell viability counter screen (AID 743074; calls by dose curve; also: nearly all actives have a fitted effect of over 45% in size; also: potency is read from the fitted curve at half-maximal effect)
# [5] = qHTS assay to identify small molecule antagonists of the estrogen receptor alpha (ER-alpha) signaling pathway using the BG1 cell line - cell viability counter screen (AID 743081);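 also: compound given together with 17beta-estradiol as the ER stimulus; nearly all actives have a fitted effect of over 45% in size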; also: potency is read from the fitted curve at half-maximal effect
# [6] = target: Aromatase (Homo sapiens) (UniProt P11511); test: qHTS assay to identify aromatase inhibitors (AID 743083); also: nearly all actives have a fitted effect of over 55% in size; also: potency is read from the fitted curve at half-maximal effect
# Aromatase (Homo sapiens), sequence (P11511 whole entry, looked up): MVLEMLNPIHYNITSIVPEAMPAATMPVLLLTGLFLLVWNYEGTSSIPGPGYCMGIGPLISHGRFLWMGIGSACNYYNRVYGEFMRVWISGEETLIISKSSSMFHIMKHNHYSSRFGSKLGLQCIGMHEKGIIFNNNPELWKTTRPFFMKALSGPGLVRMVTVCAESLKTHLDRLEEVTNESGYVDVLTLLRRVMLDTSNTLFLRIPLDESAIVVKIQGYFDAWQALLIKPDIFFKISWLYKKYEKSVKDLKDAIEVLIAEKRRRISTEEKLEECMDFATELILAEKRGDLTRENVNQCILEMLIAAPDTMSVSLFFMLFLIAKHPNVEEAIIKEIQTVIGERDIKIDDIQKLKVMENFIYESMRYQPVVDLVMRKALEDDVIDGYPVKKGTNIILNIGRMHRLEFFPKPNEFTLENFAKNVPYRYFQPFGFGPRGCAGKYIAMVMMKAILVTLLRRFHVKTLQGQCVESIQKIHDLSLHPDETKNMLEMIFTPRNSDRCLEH
# [7] = qHTS assay to identify aromatase inhibitors - cell viability counter screen (AID 743084);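 also: cells stimulated with testosterone during compound exposure; nearly all actives have a fitted effect of over 55% in size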; also: potency is read from the fitted curve at half-maximal effect
# [8] = target: Aryl hydrocarbon receptor (Homo sapiens) (UniProt P35869); test: qHTS assay to identify small molecule that activate the aryl hydrocarbon receptor (AhR) signaling pathway (AID 743085); also: nearly all actives have a fitted effect of over 15% in size; also: potency is read from the fitted curve at half-maximal effect;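 as to activation: HG2L7.5c1 human HepG2 liver cells with stably integrated DRE-driven firefly reporter; series mostly up to about 70 µM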
# Aryl hydrocarbon receptor (Homo sapiens), sequence (P35869 whole entry, looked up): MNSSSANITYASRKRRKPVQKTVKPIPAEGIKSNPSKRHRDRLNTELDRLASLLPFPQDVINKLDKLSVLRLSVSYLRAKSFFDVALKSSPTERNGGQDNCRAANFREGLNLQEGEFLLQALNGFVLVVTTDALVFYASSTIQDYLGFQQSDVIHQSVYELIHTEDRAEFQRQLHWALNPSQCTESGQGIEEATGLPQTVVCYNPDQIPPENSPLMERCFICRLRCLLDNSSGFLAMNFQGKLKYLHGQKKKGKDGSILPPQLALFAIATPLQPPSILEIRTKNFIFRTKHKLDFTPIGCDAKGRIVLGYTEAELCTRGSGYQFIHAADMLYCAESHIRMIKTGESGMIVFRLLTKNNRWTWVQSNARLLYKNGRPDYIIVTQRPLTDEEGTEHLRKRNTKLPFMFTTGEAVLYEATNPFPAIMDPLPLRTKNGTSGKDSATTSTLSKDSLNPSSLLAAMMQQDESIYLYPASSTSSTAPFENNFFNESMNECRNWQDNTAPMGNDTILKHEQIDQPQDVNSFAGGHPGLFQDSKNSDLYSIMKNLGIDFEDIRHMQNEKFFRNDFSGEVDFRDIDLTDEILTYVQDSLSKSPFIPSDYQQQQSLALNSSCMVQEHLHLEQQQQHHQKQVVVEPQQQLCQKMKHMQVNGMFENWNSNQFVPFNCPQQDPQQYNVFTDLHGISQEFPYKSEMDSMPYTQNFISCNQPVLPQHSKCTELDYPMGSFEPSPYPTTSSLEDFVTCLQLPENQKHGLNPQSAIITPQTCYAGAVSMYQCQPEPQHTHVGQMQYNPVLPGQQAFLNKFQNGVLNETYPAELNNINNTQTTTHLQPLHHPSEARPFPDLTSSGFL
# Outline: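 Cell line HG2L7.5c1 (human hepatoma, 20× DRE-luc). Plated, 5 h 37C, compound/DMSO added, 24 h 37C. CellTiter-Fluor 30 min 37C → fluorescence; then ONE-Glo 30 min RT → luminescence.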
# [9] = qHTS assay to identify small molecule that activate the aryl hydrocarbon receptor (AhR) signaling pathway - cell viability counter screen (AID 743086); also: nearly all actives have a fitted effect of over 45% in size; also: potency is read from the fitted curve at half-maximal effect
# Outline: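 HepG2-AhR-luc (HG2L7.5c1) cells, 4000/well, treated 24 h at 37 C with compound; viability measured as CellTiter-Fluor fluorescence after 30 min in the same wells as the luciferase read.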
# [10] = target: Peroxisome proliferator-activated receptor gamma (Homo sapiens) (UniProt P37231); test: qHTS assay to identify small molecule agonists of the peroxisome proliferator-activated receptor gamma (PPARg) signaling pathway (AID 743094; active = well fitted activation curve with a large enough effect in the signal ratio in the repeat runs, not every such curve was filed as active; inconclusive = weak or mixed curves, or effect the other way; inactive = no such curve, though single readings can be large or run the other way; the % refers to the signal ratio)
# Peroxisome proliferator-activated receptor gamma (Homo sapiens), sequence (P37231 whole entry, looked up): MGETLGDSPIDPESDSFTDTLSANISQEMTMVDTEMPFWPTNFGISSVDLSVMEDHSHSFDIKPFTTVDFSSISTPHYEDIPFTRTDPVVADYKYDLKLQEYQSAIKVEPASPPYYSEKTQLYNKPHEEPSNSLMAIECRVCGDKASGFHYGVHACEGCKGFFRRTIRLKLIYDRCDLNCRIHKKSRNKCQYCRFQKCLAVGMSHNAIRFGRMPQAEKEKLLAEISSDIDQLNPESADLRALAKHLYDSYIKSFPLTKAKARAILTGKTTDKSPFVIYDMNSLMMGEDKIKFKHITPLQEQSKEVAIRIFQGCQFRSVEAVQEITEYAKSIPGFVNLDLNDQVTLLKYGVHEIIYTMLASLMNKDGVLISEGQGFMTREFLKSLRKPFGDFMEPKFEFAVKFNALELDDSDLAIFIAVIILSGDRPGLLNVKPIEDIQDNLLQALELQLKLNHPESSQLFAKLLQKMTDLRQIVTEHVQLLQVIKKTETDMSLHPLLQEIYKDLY
# Outline: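 Cells from the PPARg UAS-bla HEK293H line are plated and incubated 5 h at 37C. Compounds in DMSO are pinned in and left 17 h at 37C. LiveBLAzer B/G substrate is then added for 1 h at room temperature before fluorescence is measured.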
# [11] = target: Peroxisome proliferator-activated receptor gamma (Homo sapiens) (UniProt P37231); test: qHTS assay to identify small molecule antagonists of the peroxisome proliferator-activated receptor gamma (PPARg) signaling pathway (AID 743191; calls by dose curve; also: series mostly up to about 63 µM; nearly all actives have a fitted effect of over 30% in size)
# Outline: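 GeneBLAzer PPARg UAS-bla HEK293H cells, 5 h post-plating, exposed to compounds 17 h at 37C. LiveBLAzer B/G FRET substrate added for 1 h at room temperature; beta-lactamase reporter read by fluorescence intensity.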
# [12] = qHTS assay to identify small molecule antagonists of the peroxisome proliferator-activated receptor gamma (PPARg) signaling pathway - cell viability counter screen (AID 743194); also: nearly all actives have a fitted effect of over 55% in size; also: potency is read from the fitted curve at half-maximal effect
# Outline: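 Cytotoxicity counter screen in PPARg-bla HEK293H cells, same wells as reporter assay. Compounds plus 50 nM rosiglitazone (final) for 17 h at 37 C, then viability read by CellTiter-Glo luminescence.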
# [13] = qHTS assay for small molecule agonists of the antioxidant response element (ARE) signaling pathway (AID 743202; active = well fitted activation curve with a large enough effect in the signal ratio in the repeat runs, not every such curve was filed as active; inconclusive = weak or mixed curves, or effect the other way; inactive = no such curve, though single readings can be large or run the other way; the % refers to the signal ratio; also: potency is read from the fitted curve at half-maximal effect)
# Outline: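 HepG2 ARE-bla cells; 16 h treatment at 37 C; FRET-based beta-lactamase fluorescence read after 2 h substrate incubation at room temperature.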
# [14] = qHTS assay for small molecule agonists of the antioxidant response element (ARE) signaling pathway - cell viability counter screen (AID 743203; calls by dose curve; also: nearly all actives have a fitted effect of over 55% in size; also: potency is read from the fitted curve at half-maximal effect)
# Outline: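 Cytotoxicity was tested in parallel with the ARE reporter screen. ARE-bla HepG2 cells were exposed to compounds for 16 hrs, and viability was taken from CellTiter-Glo luminescence.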
# [15] = qHTS assay for small molecule activators of the heat shock response signaling pathway - cell viability counter screen (AID 743209); also: nearly all actives have a fitted effect of over 50% in size; also: potency is read from the fitted curve at half-maximal effect
# Outline: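 Cytotoxicity counter screen run in parallel with the HSE beta-lactamase reporter, using the same wells. HeLa HSE-bla cells received compound for 5 h at 37 C; ATP-based CellTiter-Glo luminescence was measured after 30 min at room temperature.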
# [16] = qHTS assay for small molecule activators of the heat shock response signaling pathway (AID 743210; active = well fitted activation curve with a large enough effect in the signal ratio in the repeat runs, with a control signal flat, not every such curve was filed as active; inconclusive = weak or mixed curves; the % refers to the signal ratio;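 also: HeLa cells with beta-lactamase reporter driven by heat shock elements; series mostly up to about 63 µM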)
# Outline: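 Following overnight attachment, HSE-bla HeLa cells received test compounds for 5 h at 37 C; beta-lactamase activity was then detected via FRET substrate fluorescence.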
# [17] = target: Estrogen receptor (Homo sapiens) (UniProt P03372); test: qHTS assay to identify small molecule antagonists of the estrogen receptor alpha (ER-alpha) signaling pathway (AID 743069; active = well fitted curve in the direction sought with a large enough effect in the signal ratio in the repeat runs, not every such curve was filed as active; inconclusive = weak or mixed curves, or effect the other way; inactive = no such curve, though single readings can be large or run the other way; the % refers to the signal ratio; also: potency is read from the fitted curve at half-maximal effect)
# Estrogen receptor (Homo sapiens), sequence (P03372 whole entry, looked up): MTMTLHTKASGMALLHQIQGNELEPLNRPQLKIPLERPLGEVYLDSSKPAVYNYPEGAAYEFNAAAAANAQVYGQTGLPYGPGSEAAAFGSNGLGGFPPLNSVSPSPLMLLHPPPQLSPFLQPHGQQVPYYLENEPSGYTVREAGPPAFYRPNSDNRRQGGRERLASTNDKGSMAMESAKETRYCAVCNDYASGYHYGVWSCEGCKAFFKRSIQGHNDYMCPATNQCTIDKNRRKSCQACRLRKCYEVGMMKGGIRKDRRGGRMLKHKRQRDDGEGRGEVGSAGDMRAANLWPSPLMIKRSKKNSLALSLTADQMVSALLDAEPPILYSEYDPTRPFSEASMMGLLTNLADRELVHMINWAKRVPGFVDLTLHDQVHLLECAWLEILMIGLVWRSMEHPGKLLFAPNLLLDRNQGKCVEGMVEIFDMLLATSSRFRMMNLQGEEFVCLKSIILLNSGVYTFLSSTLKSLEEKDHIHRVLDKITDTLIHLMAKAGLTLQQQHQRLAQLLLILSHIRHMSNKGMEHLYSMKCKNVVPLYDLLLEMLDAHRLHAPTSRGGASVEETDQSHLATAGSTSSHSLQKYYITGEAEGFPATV
# Outline: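 In this cell-based reporter format, GripTite HEK293 cells harbouring ER-alpha-UAS-bla were grown overnight with 2% charcoal-stripped FBS, dosed with DMSO-dissolved compounds, then challenged with 17beta-estradiol. After 18 hr at 37C, beta-lactamase activity was detected by FRET fluorescence.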
# [18] = target: Estrogen receptor (Homo sapiens) (UniProt P03372); test: qHTS assay to identify small molecule agonists of the estrogen receptor alpha (ER-alpha) signaling pathway (AID 743075; calls by dose curve; also: potency is read from the fitted curve at half-maximal effect)
# [19] = target: Estrogen receptor (Homo sapiens) (UniProt P03372); test: qHTS assay to identify small molecule agonists of the estrogen receptor alpha (ER-alpha) signaling pathway using the BG1 cell line (AID 743079); also: nearly all actives have a fitted effect of over 20% in size; also: potency is read from the fitted curve at half-maximal effect
# [20] = qHTS assay to identify small molecule antagonists of the estrogen receptor alpha (ER-alpha) signaling pathway using the BG1 cell line (AID 743080; calls by dose curve;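 also: BG1 cells stimulated with 17beta-estradiol alongside compound; series mostly up to about 70 µM; nearly all actives have a fitted effect of over 25% in size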)
# Outline: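 BG1Luc4E2, endogenous ER-alpha, 4xERE-luc; 5 d charcoal-stripped FBS, phenol red free; 24 h plating; cpd + 17beta-estradiol 21.5 h, 37 C/5% CO2; CellTiter-Fluor viability 30 min, then ONE-Glo luciferase 30 min RT.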
SMILES,Potency [1],Potency [2],Potency [3],Potency [4],Potency [5],Potency [6],Potency [7],Potency [8],Potency [9],outcome [10],Potency [11],Potency [12],Potency [13],Potency [14],Potency [15],outcome [16],Potency [17],Potency [18],Potency [19],Potency [20]
CC1(C)NC(=O)N(c2ccc([N+](=O)[O-])c(C(F)(F)F)c2)C1=O,inactive,23.7 µM (active) and 24.3 µM (active),inactive,inactive,inactive,inactive and 27.3 µM (active),inactive,inactive,inactive,inactive,inactive,inactive,6.86 µM (active) and 26.6 µM (active),inactive,inactive,–,–,–,–,–
O=C(O)c1ccc(O)cc1,inactive,inactive,inactive,inactive,inactive,inactive,inactive,inactive,inactive,inactive,inactive,inactive,–,inactive,–,inactive,–,–,–,–
COc1ccc2nc(N)sc2c1,inactive,inactive,inactive,inactive,inactive,inactive,inactive,48.6 µM (active) and 27.3 µM (active),inactive,inactive,inactive,inactive,inactive,inactive,inactive,–,inactive,inactive,30.6 µM (active) and 54.5 µM (active),–
CC(=O)OC(C)C,inactive,inactive,inactive,inactive,inactive,inactive,inactive,inactive,inactive,inactive,inactive,inactive,inactive,inactive,–,inactive,inactive,inactive,–,inactive
Nc1ccc(N)c(Cl)c1,inactive,inactive,inactive,inactive,inactive,61 µM (active) and inactive,61 µM (active) and inactive,54.4 µM (active) and 15.4 µM (active),inactive,–,–,inactive,27.3 µM (active),68.5 µM (active) and inactive,–,–,–,–,–,inactive
c1ccc2ncccc2c1,inactive,inactive,inactive,–,inactive,inactive,inactive,inactive,inactive,inactive,inactive,inactive,inactive,inactive,–,inactive,inactive,inactive,inactive,inactive
COc1ccc(C(=O)c2ccccc2O)c(O)c1,inactive,inactive,inactive,inactive,inactive,inactive,inactive,inactive,inactive,inactive,–,inactive,inactive,inactive,–,inactive,–,–,–,–
CCCOCCO,inactive,inactive,inactive,inactive,inactive,inactive,inactive,inactive,inactive,inactive,inactive,inactive,inactive,inactive,inactive,inactive,–,–,–,–
O=C(O)CCCCCCCCCCCC(=O)O,inactive,inactive,inactive,inactive and 4.36 µM (active),inactive,inactive,inactive,inactive,inactive,inactive,inactive,inactive,inactive,inactive,inactive,–,–,–,–,–
C1CN(SSN2CCOCC2)CCO1,67.9 µM (active),60.5 µM (active),inactive,inactive,inactive,–,61.1 µM (active),inactive,inactive,inactive,–,inactive,inactive,inactive,inactive,–,inactive,inactive,inactive,inactive
CCCCCCOCCOCCO,inactive,inactive,inactive,inactive,inactive,inactive,inactive,inactive,inactive,–,–,inactive,inactive,inactive,inactive,–,–,–,–,–
COC(=O)C(C)Oc1ccc(Oc2ncc(C(F)(F)F)cc2Cl)cc1 (stereo not drawn),inactive,inactive,inactive,inactive,inactive,inactive,inactive,inactive,inactive,inactive,inactive,inactive,–,inactive,–,inactive,–,inactive,–,inactive
c1ccc2c(c1)ccc1cc3c(ccc4ccccc43)cc12,inactive,inactive,inactive,inactive,inactive,inactive,inactive,958 nM (active) and 121 nM (active),inactive,–,–,inactive,538 nM (active) and 959 nM (active),inactive,inactive,inactive,inactive,inactive and 19.3 µM [fluorescent] (active),inactive,–
c1ccc2cc3ccccc3cc2c1,inactive,inactive,inactive,inactive,inactive,inactive,inactive,–,inactive,inactive,inactive,inactive,inactive,inactive,–,–,–,inactive,–,–
COc1cc([C@H]2Oc3cc([C@H]4Oc5cc(O)cc(O)c5C(=O)[C@@H]4O)ccc3O[C@@H]2CO)ccc1O,inactive,inactive,inactive,inactive,inactive,inactive,inactive,inactive,inactive,inactive,inactive,inactive,–,inactive,inactive,inactive,–,inactive,inactive,inactive
Oc1c(Cl)ccc(Cl)c1Cl,inactive,inactive,inactive,inactive,inactive,inactive,inactive,inactive,inactive,inactive,inactive,inactive,–,inactive,inactive,–,–,inactive,inactive,inactive

SMILES,Potency [1],Potency [2],Potency [3],Potency [4],Potency [5],Potency [6],Potency [7],Potency [8],Potency [9],outcome [10],Potency [11],Potency [12],Potency [13],Potency [14],Potency [15],outcome [16],Potency [17],Potency [18],Potency [19],Potency [20]
C=C[C@@]1(C)CC(=O)[C@]2(O)[C@@]3(C)[C@@H](O)CCC(C)(C)[C@@H]3[C@H](O)[C@H](OC(C)=O)[C@@]2(C)O1,inactive,inactive,inactive,inactive,–,1.19 µM (active) and 969 nM (active),inactive,inactive,inactive,inactive,–,inactive,inactive,inactive,24.5 µM (active) and inactive,inactive,–,inactive,–,–
[O-]/[N+](=N\O)c1ccccc1,inactive,inactive,inactive,–,inactive,inactive,inactive,30.6 µM (active),inactive,inactive,inactive,inactive,–,inactive,inactive,–,inactive,inactive and 55 µM [activator] (active),61.1 µM (active),–
C=CCCCCCCCCCC,inactive,inactive,inactive,inactive,inactive,inactive,inactive,inactive,inactive,inactive,inactive,inactive,inactive,inactive,inactive,–,–,–,–,–
C=C1C[C@H]2[C@@H]3C=C(C)C4=CC(=O)CC[C@]4(C)[C@H]3CC[C@]2(C)[C@@]1(OC(C)=O)C(C)=O,inactive,23.7 µM (active) and 15.7 µM (active),inactive,inactive,inactive,inactive,inactive,inactive,inactive,inactive,inactive,inactive,17.6 µM (active) and 29.8 µM (active),inactive,inactive,inactive,inactive,–,inactive,inactive
Cc1ccc(C)c(O)c1,inactive,inactive,inactive,inactive,inactive,inactive,inactive,inactive,inactive,inactive,inactive,inactive,inactive,inactive,inactive,inactive,–,–,–,–
O=[Se](O)O,inactive,inactive,inactive,inactive,6.87 µM (active) and inactive,inactive,inactive,–,27.3 µM (active) and inactive,–,–,inactive,inactive,inactive,inactive,–,43.7 µM [inconclusive] (active) and inactive,inactive,inactive,inactive
Nc1cc([N+](=O)[O-])ccc1C(=O)O,inactive,inactive,inactive,–,inactive,inactive,inactive,21.7 µM (active),inactive,inactive,inactive,inactive,inactive,inactive,inactive,inactive,inactive,inactive,inactive and 77 µM (active),inactive
OCCNCCO,inactive,–,–,17.4 µM (active) and inactive,inactive,inactive,inactive,inactive,inactive,–,–,inactive,inactive,inactive,inactive,inactive,inactive,inactive,inactive,inactive
CC1=CC(C)(C)Nc2ccccc21,inactive,–,inactive,inactive,inactive,–,inactive,–,inactive,inactive,inactive,inactive,inactive,inactive,inactive,inactive,inactive,inactive,inactive,inactive
Clc1ccc(Sc2cc(Cl)c(Cl)cc2Cl)cc1,inactive,inactive,inactive,inactive,inactive,inactive,inactive,–,inactive,inactive,–,inactive,inactive,inactive,inactive,–,–,–,–,–
C=C[C@H]1CN2CC[C@H]1C[C@H]2[C@H](O)c1ccnc2ccc(OC)cc12,inactive and 43.3 µM (active),–,–,inactive,inactive,inactive,inactive,–,inactive,–,–,inactive,–,inactive,inactive,–,–,–,–,–
CN(C)CCCN1c2ccccc2Sc2ccc(Cl)cc21,11.9 µM (active) and 19.3 µM (active),13.3 µM (active) and 15.4 µM (active),–,inactive,inactive,inactive,68.6 µM (active),inactive,30.6 µM (active),–,–,38.9 µM (active) and 26.6 µM (active),–,24.3 µM (active) and 29.8 µM (active),inactive,–,–,–,–,–
O=C(CCCN1CCC(O)(c2ccc(Cl)cc2)CC1)c1ccc(F)cc1,21.1 µM (active) and 54.5 µM (active),26.6 µM (active) and 61.1 µM (active),–,inactive,inactive,inactive,inactive,inactive,inactive,–,–,inactive,–,54.5 µM (active) and inactive,–,–,–,–,–,–
Cc1ccc(C(C)(C)C)c(O)c1,–,54.5 µM (active),inactive,inactive,inactive,–,–,inactive,inactive,inactive,inactive,inactive,inactive,inactive,–,–,inactive,inactive,inactive,inactive
C=CC(=O)OCCCC,inactive,inactive,inactive,–,inactive,inactive,inactive,inactive,inactive,–,–,inactive,inactive,inactive,inactive,inactive,–,–,–,–
